From paper PMC11006913
Positions count from the first letter of the chain named.

Key:
Test in all cases: PBM; 200 nM protein, PBS
Conditions in all cases: dsDNA, one strand shown
NKX2-5 [1] = molecular target: NKX2-5 (Homo sapiens, UniProt P52952 125-210, R139K)
NKX2-4 [2] = molecular target: T1, NKX2-4 (Homo sapiens, UniProt Q9H2Z4 175-261, P217L)
T1 sequence: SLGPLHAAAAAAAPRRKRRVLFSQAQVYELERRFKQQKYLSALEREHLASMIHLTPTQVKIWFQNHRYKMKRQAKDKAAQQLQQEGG

NKX2-4 [3] = molecular target: T2, NKX2-4 (Homo sapiens, UniProt Q9H2Z4 175-261, T231S)
T2 sequence: T1 sequence with L43P, T57S

NKX2-4 [4] = molecular target: T3, NKX2-4 (Homo sapiens, UniProt Q9H2Z4 175-261)
T3 sequence: T1 sequence with L43P

NKX2-6 [5] = molecular target: T4, NKX2-6 (Homo sapiens, UniProt A6NCS4 118-204, R150C)
T4 sequence: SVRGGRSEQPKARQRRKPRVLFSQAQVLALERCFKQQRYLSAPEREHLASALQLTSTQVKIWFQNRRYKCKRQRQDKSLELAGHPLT

NKX2-6 [6] = molecular target: T5, NKX2-6 (Homo sapiens, UniProt A6NCS4 118-204)
T5 sequence: T4 sequence with C33R

NKX2-4 [7] = molecular target: T6, NKX2-4 (Homo sapiens, UniProt Q9H2Z4 175-261, R246Q)
T6 sequence: T1 sequence with L43P, R72Q

NKX2-6 [8] = molecular target: T7, NKX2-6 (Homo sapiens, UniProt A6NCS4 118-204, F151L)
T7 sequence: T4 sequence with C33R, F34L

NKX3-2 [9] = molecular target: NKX3-2 (Homo sapiens, UniProt P78367 192-278, P234S)
NKX2-5 [10] = molecular target: NKX2-5 (Homo sapiens, UniProt P52952 125-210)
NKX3-2 [11] = molecular target: NKX3-2 (Homo sapiens, UniProt P78367 192-278)
Chain of NKX3-2 (Homo sapiens, UniProt P78367 192-278) (P78367 192-278): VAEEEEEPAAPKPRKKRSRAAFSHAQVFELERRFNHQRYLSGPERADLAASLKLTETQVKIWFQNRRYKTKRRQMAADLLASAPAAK

Chain of NKX3-2 (Homo sapiens, UniProt P78367 192-278, P234S) (P78367 192-278 P234S): as the sequence (P78367 192-278) above, with P43S counted along it
Chain of NKX2-5 (Homo sapiens, UniProt P52952 125-210) (P52952 125-210): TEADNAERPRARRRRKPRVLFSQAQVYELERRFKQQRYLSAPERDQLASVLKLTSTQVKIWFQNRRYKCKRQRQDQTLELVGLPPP
Chain of NKX2-5 (Homo sapiens, UniProt P52952 125-210, R139K) (P52952 125-210 R139K): as the sequence (P52952 125-210) above, with R15K counted along it

ATAAGTGC
binding signal (NKX2-5 [1]): 13 upbm affinity estimate (log intensity, higher = more binding, comparable within an allelic series) | binding signal (NKX2-4 [2]): 12.7 upbm affinity estimate (log intensity, higher = more binding, comparable within an allelic series) | binding signal (NKX2-4 [3]): 13.1 upbm affinity estimate (log intensity, higher = more binding, comparable within an allelic series) | binding signal (NKX2-4 [4]): 12.6 upbm affinity estimate (log intensity, higher = more binding, comparable within an allelic series) | binding signal (NKX2-6 [5]): 12.2 upbm affinity estimate (log intensity, higher = more binding, comparable within an allelic series) | binding signal (NKX2-6 [6]): 13.8 upbm affinity estimate (log intensity, higher = more binding, comparable within an allelic series) | binding signal (NKX2-4 [7]): 13.3 upbm affinity estimate (log intensity, higher = more binding, comparable within an allelic series) | binding signal (NKX2-6 [8]): 11.4 upbm affinity estimate (log intensity, higher = more binding, comparable within an allelic series) | binding signal (NKX3-2 [9]): 12.9 upbm affinity estimate (log intensity, higher = more binding, comparable within an allelic series) | binding signal (NKX2-5 [10]): 12.9 upbm affinity estimate (log intensity, higher = more binding, comparable within an allelic series) | binding signal (NKX3-2 [11]): 13 upbm affinity estimate (log intensity, higher = more binding, comparable within an allelic series)

TCAAGTGA
binding signal (NKX2-5 [1]): 12.5 upbm affinity estimate (log intensity, higher = more binding, comparable within an allelic series) | binding signal (NKX2-4 [2]): 12.5 upbm affinity estimate (log intensity, higher = more binding, comparable within an allelic series) | binding signal (NKX2-4 [3]): 13 upbm affinity estimate (log intensity, higher = more binding, comparable within an allelic series) | binding signal (NKX2-4 [4]): 12.4 upbm affinity estimate (log intensity, higher = more binding, comparable within an allelic series) | binding signal (NKX2-6 [5]): 11.7 upbm affinity estimate (log intensity, higher = more binding, comparable within an allelic series) | binding signal (NKX2-6 [6]): 13.5 upbm affinity estimate (log intensity, higher = more binding, comparable within an allelic series) | binding signal (NKX2-4 [7]): 13.1 upbm affinity estimate (log intensity, higher = more binding, comparable within an allelic series) | binding signal (NKX2-6 [8]): 10.5 upbm affinity estimate (log intensity, higher = more binding, comparable within an allelic series) | binding signal (NKX2-5 [10]): 12.4 upbm affinity estimate (log intensity, higher = more binding, comparable within an allelic series)

CCACTTAG
binding signal (NKX2-5 [1]): 13.1 upbm affinity estimate (log intensity, higher = more binding, comparable within an allelic series) | binding signal (NKX2-4 [2]): 12.7 upbm affinity estimate (log intensity, higher = more binding, comparable within an allelic series) | binding signal (NKX2-4 [3]): 13 upbm affinity estimate (log intensity, higher = more binding, comparable within an allelic series) | binding signal (NKX2-4 [4]): 12.6 upbm affinity estimate (log intensity, higher = more binding, comparable within an allelic series) | binding signal (NKX2-6 [5]): 12.2 upbm affinity estimate (log intensity, higher = more binding, comparable within an allelic series) | binding signal (NKX2-6 [6]): 14 upbm affinity estimate (log intensity, higher = more binding, comparable within an allelic series) | binding signal (NKX2-4 [7]): 13.1 upbm affinity estimate (log intensity, higher = more binding, comparable within an allelic series) | binding signal (NKX2-6 [8]): 11.1 upbm affinity estimate (log intensity, higher = more binding, comparable within an allelic series) | binding signal (NKX3-2 [9]): 13.4 upbm affinity estimate (log intensity, higher = more binding, comparable within an allelic series) | binding signal (NKX2-5 [10]): 13.1 upbm affinity estimate (log intensity, higher = more binding, comparable within an allelic series) | binding signal (NKX3-2 [11]): 13.5 upbm affinity estimate (log intensity, higher = more binding, comparable within an allelic series)

AACCACTT
binding signal (NKX2-5 [1]): 12.9 upbm affinity estimate (log intensity, higher = more binding, comparable within an allelic series) | binding signal (NKX2-4 [2]): 12.7 upbm affinity estimate (log intensity, higher = more binding, comparable within an allelic series) | binding signal (NKX2-4 [3]): 13.1 upbm affinity estimate (log intensity, higher = more binding, comparable within an allelic series) | binding signal (NKX2-4 [4]): 12.6 upbm affinity estimate (log intensity, higher = more binding, comparable within an allelic series) | binding signal (NKX2-6 [5]): 12 upbm affinity estimate (log intensity, higher = more binding, comparable within an allelic series) | binding signal (NKX2-6 [6]): 13.7 upbm affinity estimate (log intensity, higher = more binding, comparable within an allelic series) | binding signal (NKX2-4 [7]): 13.2 upbm affinity estimate (log intensity, higher = more binding, comparable within an allelic series) | binding signal (NKX2-6 [8]): 10.9 upbm affinity estimate (log intensity, higher = more binding, comparable within an allelic series) | binding signal (NKX3-2 [9]): 12.9 upbm affinity estimate (log intensity, higher = more binding, comparable within an allelic series) | binding signal (NKX2-5 [10]): 12.8 upbm affinity estimate (log intensity, higher = more binding, comparable within an allelic series) | binding signal (NKX3-2 [11]): 12.9 upbm affinity estimate (log intensity, higher = more binding, comparable within an allelic series)

CCACTCAA
binding signal (NKX2-5 [1]): 12.5 upbm affinity estimate (log intensity, higher = more binding, comparable within an allelic series) | binding signal (NKX2-4 [2]): 12.6 upbm affinity estimate (log intensity, higher = more binding, comparable within an allelic series) | binding signal (NKX2-4 [3]): 13.1 upbm affinity estimate (log intensity, higher = more binding, comparable within an allelic series) | binding signal (NKX2-4 [4]): 12.5 upbm affinity estimate (log intensity, higher = more binding, comparable within an allelic series) | binding signal (NKX2-6 [5]): 11.8 upbm affinity estimate (log intensity, higher = more binding, comparable within an allelic series) | binding signal (NKX2-6 [6]): 13.4 upbm affinity estimate (log intensity, higher = more binding, comparable within an allelic series) | binding signal (NKX2-4 [7]): 13.1 upbm affinity estimate (log intensity, higher = more binding, comparable within an allelic series) | binding signal (NKX2-6 [8]): 10.7 upbm affinity estimate (log intensity, higher = more binding, comparable within an allelic series) | binding signal (NKX3-2 [9]): 12.6 upbm affinity estimate (log intensity, higher = more binding, comparable within an allelic series) | binding signal (NKX2-5 [10]): 12.3 upbm affinity estimate (log intensity, higher = more binding, comparable within an allelic series) | binding signal (NKX3-2 [11]): 12.7 upbm affinity estimate (log intensity, higher = more binding, comparable within an allelic series)

AAGCACTT
binding signal (NKX2-5 [1]): 12.7 upbm affinity estimate (log intensity, higher = more binding, comparable within an allelic series) | binding signal (NKX2-4 [2]): 12.6 upbm affinity estimate (log intensity, higher = more binding, comparable within an allelic series) | binding signal (NKX2-4 [3]): 12.9 upbm affinity estimate (log intensity, higher = more binding, comparable within an allelic series) | binding signal (NKX2-4 [4]): 12.4 upbm affinity estimate (log intensity, higher = more binding, comparable within an allelic series) | binding signal (NKX2-6 [5]): 11.8 upbm affinity estimate (log intensity, higher = more binding, comparable within an allelic series) | binding signal (NKX2-6 [6]): 13.5 upbm affinity estimate (log intensity, higher = more binding, comparable within an allelic series) | binding signal (NKX2-4 [7]): 13.1 upbm affinity estimate (log intensity, higher = more binding, comparable within an allelic series) | binding signal (NKX2-6 [8]): 11 upbm affinity estimate (log intensity, higher = more binding, comparable within an allelic series) | binding signal (NKX3-2 [9]): 12.5 upbm affinity estimate (log intensity, higher = more binding, comparable within an allelic series) | binding signal (NKX2-5 [10]): 12.5 upbm affinity estimate (log intensity, higher = more binding, comparable within an allelic series) | binding signal (NKX3-2 [11]): 12.6 upbm affinity estimate (log intensity, higher = more binding, comparable within an allelic series)
